# Assay outcomes as filed in PubChem.
# KCNH2 3.1 block = qHTS for Inhibitors of KCHN2 3.1: Mutant qHTS | U2OS KCNH2 3.1, thallium flux FluxOr; active compounds read low | activity change, % (tested at about 1.8 µM) | actives 0.95% (n = 340,000) | AID 720553, 2013;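 active = maximum activity change below -70%; inconclusive = maximum activity change from -70% to -50%; inactive = maximum activity change above -50%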;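 note: thallium influx rate constant from kinetic fluorescence after stimulation buffer; % is set by controls: 0 for no effect and ±100 for the full control effect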
#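 Thallium flux read-out: FluxOr dye with Red40 quencher in HBSS/HEPES, 45 min at RT. Rate constants from kinetic reads were normalized to positive and negative DMSO controls. Cells: U2OS virally expressing the 3.1 isoform.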
# KCNH2 WT inh = qHTS for Inhibitors of KCHN2 3.1: Wildtype qHTS | Voltage-gated inwardly rectifying potassium channel KCNH2 (Homo sapiens), Q12809 | U2OS, BacMam KCNH2, thallium flux FluxOr; active compounds read low | activity change, % at 1.84 µM | actives 0.37% (n = 340,000) | AID 720551, 2013;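 active = maximum activity change below -70%; inconclusive = maximum activity change between -70% and -50%; inactive = maximum activity change above -50%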; note: % is set by controls: 0 for no effect and ±100 for the full control effect
#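 U2OS cells were transduced with wild-type KCNH2 virus (2.03 x 10^8 / mL) for 4 h at room temperature, then cultured overnight at 37 C. Thallium flux was read with FluxOr dye. Rate constants were normalized to DMSO controls.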
# Tb PFK block = qHTS Assay to Find Inhibitors of T. brucei phosphofructokinase; ATP-dependent 6-phosphofructokinase (Trypanosoma brucei brucei), O15648; T. brucei PFK, ADP-Glo luminescence; Potency, µM (doses to about 57.5 µM), for inactives: top-dose activity, negative = inhibition, actives largely listed as inhibitors; actives 0.17% (n = 330,000); active = well fitted inhibition curve with a large enough effect; inconclusive = small, poorly fitted or top-dose-only effect, or effect the other way;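 note: potency is the fitted concentration of half-maximal effect; 0% = uninhibited 1x PFK enzyme wells and -100% = no-enzyme wells; nearly all actives have a fitted effect of over 60% in size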
#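 1.25 nM PFK with 0.5 mM F6P and 0.1 mM ATP in 0.1 M TEA pH 8.0, 5 mM MgCl2, incubated 45 min at room temperature; ADP measured by ADP-Glo luminescence; compounds titrated up to 57 uM.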
# TSG101-PTAP inh = qHTS Assay for Iinhibitors of HIV-1 Budding by Blocking the Interaction of PTAP/TSG101; Fluorescence polarization, FITC-PTAP peptide / Tsg101 binding; Tumor susceptibility gene 101 protein (Homo sapiens), Q99816; 340,000 tested, under 10 active; Potency, µM (top dose mostly 115 µM), inactives show at the top dose activity change, negative = inhibition, hits mostly inhibitors; active = well fitted inhibition curve with a large enough effect in the main read-out, with a control signal flat, not every such curve was filed as active; inconclusive = small, poorly fitted or top-dose-only effect, or effect the other way, or a change in a side signal; inactive = no such curve, though single readings can be large or run the other way; note: potency is the fitted concentration of half-maximal effect; % of control where 0% means no effect
#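 Compounds were pin-transferred onto Tsg101 binding domain (10 uM final) in HEPES pH 7.5 buffer, then FITC-PTAP peptide was added at 50 nM final. After 20 min at RT, polarization reported peptide displacement across a qHTS concentration series.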
# The depositor's hits bear a star; ? = inconclusive; . = not tested or not shown; ! = repeats disagree. Rows were chosen to be rich in hits. Some 1.2% of all compounds tested hit in one or more screens of this group.
SMILES,KCNH2 3.1 block,KCNH2 WT inh,Tb PFK block,TSG101-PTAP inh
O=C(CC1CC2CCC1C2)N1CCN(S(=O)(=O)c2ccc(F)cc2)CC1 (stereo not drawn),13,-81*,.,.
COC(=O)[C@@]12CCCCN1[C@H](c1ccc(-c3ccc(OC)cc3)c(OC)c1)[C@@H]1C(=O)N(C)C(=O)[C@@H]12,-25,4,-2%,-1%
CCOc1ccc2[nH]c(=O)c(CN(CCO)C(=O)CC)cc2c1,-7,2,2%,0%
CCOc1ccc(C2=NNC(c3cccnc3)=Nc3ccc(OC)cc32)cc1,7,2,-6%,-6%
O=C(CCc1nc(-c2ccc(F)cc2)no1)Nc1cccc(C(=O)NC2CC2)c1,0,-5,-2%,1%
COCCCN(C(=O)CCOc1ccc(C)cc1)c1c(N)n(Cc2ccccc2)c(=O)[nH]c1=O,4,-7,0%,-3%
CCCN1CCC(=O)N([C@H](CSc2ccc(Br)cc2)Cc2ccccc2)CC1,-101*,-89*,0%,0%
Cc1ccccc1C(=O)/C=C1/SCC(=O)N1C,-82*,-8,0%,-5%
CCOC(=O)c1c(NC(=O)c2nn(CC)cc2Br)sc(C)c1C,-72*,6,-5%,-2%
COCCN(C(=O)COC(=O)C12CC3CC(CC(C3)C1)C2)c1c(N)n(Cc2ccccc2)c(=O)[nH]c1=O,9,-2,.,-3%
Cc1ccc(-n2cccn2)c(CN2CCCC(CNC(=O)c3ccc(F)cc3)C2)c1 (stereo not drawn),-48,-25,-2%,-4%
CC(=O)N1CCOc2cc(S(=O)(=O)Nc3c(C)cccc3C(C)C)c(Cl)cc21,.,.,0%,.
CSc1nc2ccc(NC(=O)CSc3nnc(N)s3)cc2s1,-91*,-9,-3%,-4%
Cc1ccc(/C([O-])=C(/C(=S)NCc2ccccc2)[n+]2cccc(CO)c2)cc1[N+](=O)[O-],2,-74*,-7%,-4%
CCN1CCN(Cc2ccc(NC(=O)c3ccc(C)c(NC(=O)C(=O)c4c[nH]c5ccccc45)c3)cc2C(F)(F)F)CC1,0,-132*!,5%,6%
CCC(=O)N(CCC(Cc1ccccc1)c1ccco1)Cc1ccco1 (stereo not drawn),21,3,-2%,1%
CCOC(=O)c1nn(-c2ccc(Br)cc2)cc1C(=O)c1cccc2ccccc12,-104*,-4,2%,-4%
COc1ccc(OCC(=O)Nc2ccc3c(c2)nc(CCN2CCCCC2)n3C)cc1,-72*,25,-3%,1%
CCCn1c(N)c(C(=O)CN(C)CC(=O)Nc2ccc(C)cc2)c(=O)[nH]c1=O,-28,-10,4%,-4%
C[C@@H]1CN([C@H](C)CO)S(=O)(=O)c2ccc(Br)cc2O[C@H]1CN(C)C(=O)Cc1ccccn1,13,-12,.,.
COc1ccc(C(=O)NCCNc2nc3ccc(C)cc3cc2C#N)cc1OC,10,-13,1%,-4%
Cc1ccc(S(=O)(=O)N2CCCN(Cc3nc4ccccc4c(=O)[nH]3)CC2)cc1,6,-11,-11%,-1%
COC(=O)CC(c1ccc(OC)c(OC)c1)c1ccc(OC)c(OC)c1,-5,-212*,-5%,-3%
COc1ccc(CN2CCCC(C(=O)N(C)Cc3ccccc3)C2)cc1OC (stereo not drawn),-75*,-9,2%,0%
CN(CCc1ccccc1)C(=O)c1ccc(NC(=O)Cc2ccc(NC(=O)C3CCN(C(=O)C4CC4)CC3)cc2)cc1,-73*,3,.,1%
SMILES,KCNH2 3.1 block,KCNH2 WT inh,Tb PFK block,TSG101-PTAP inh
COC(=O)c1c(NC(=O)Cn2nc(C(F)F)cc2C(F)F)sc(C)c1C,-75*,-11,-10%,-3%
COc1ccc(/C=C2\Sc3ccc(C(=O)NC4CC4)cc3N(C)C2=O)cc1OC,-3,0,-2%,-1%
CCC(=O)Oc1ccc(C(=O)Nc2ccc([N+](=O)[O-])cc2)cc1,9,-159*,3%,-2%
COc1cccc(CN2CCN(C3CCN(c4cccc(C)c4C)CC3)CC2CCO)c1 (stereo not drawn),-72*,-1,3%,-3%
S=C(NCc1ccccn1)Nc1ccc(Cl)cc1,-196*,-199*,0%,-3%
CCCCCCCCCCCCC/C=C/[C@@H](O)[C@@H](N)CO,4,4,4%,1%
O=C(COC(=O)c1ccc[n+]([O-])c1)Nc1c(Br)cc([N+](=O)[O-])cc1Br,.,.,-2%,.
CCN(C[C@H]1N[C@@](C)(C(=O)OC)[C@H]2C(=O)N(C)C(=O)[C@@H]12)C(=O)c1ccc(C)cc1,-32,4,-7%,-18%
CCOC(=O)C1(CCc2ccccc2)CCN(Cc2ccc(OC)cc2)CC1,-111*,-136*,0%,-2%
Cc1nc2n[nH]c(N)c2nc1C,2,1,.,.
CCCCC[C@H](O)/C=C/[C@H]1C=CC(=O)[C@@H]1C/C=C\CCCC(=O)O,.,.,30µM*,.
Cc1cccc(/C=N/n2c(-c3ccncc3)n[nH]c2=S)c1,-70*,-3,4%,-5%
Cc1ccccc1OCC(=O)OCC(=O)NC1CCCCCC1,15,-4,-1%,-3%
CC1(C)NC(=O)N(CC(O)CNC23CC4CC(CC(C4)C2)C3)C1=O (stereo not drawn),8,-100*,1%,0%
COC(=O)CSc1nnc(CNS(=O)(=O)c2ccc(C)cc2)n1C,4,-253*,1%,-2%
O=[N+]([O-])c1ccc(COc2ccc(Br)cc2CN2CCOCC2)cc1,-90*,12,-2%,-6%
O=C(N/N=C/c1ccccc1)C(=O)N/N=C/c1ccccc1,-4,2,0%,1%
O=C(CN1C(=O)c2ccccc2S1(=O)=O)Nc1cccc(S(=O)(=O)N2CCCCC2)c1,1,-7,2%,-8%
COC(=O)c1ccccc1NC(=O)CN1CCOCC1,-1,0,1%,0%
Fc1ccc(N2CCN(Cc3cn[nH]c3-c3ccccc3)CC2)cc1,?,3,3%,-3%
c1ccc(N2CCN(c3ccccc3)C2c2cccs2)cc1,3,-132*,-2%,-3%
CCCN1C(=O)/C(=C\C=C2/Sc3ccccc3N2CCO)SC1=S,-81*,-21,-1%,-4%
O=C(c1ccco1)N(CCCN1CCOCC1)c1nc(-c2ccc(Cl)cc2)cs1,-15,9,0%,-6%
CCN1CCN(c2ccc(S(=O)(=O)N3CCCCC3)cc2NC(=O)/C=C/c2ccc(OC(F)F)cc2)CC1,-80*,-90*,0%,-6%
c1cncc(-c2nnc(C3CCCCC3)o2)c1,-80*,-2,1%,-7%
